These results are taken from article PMC4552634, “A New Set of Chemical Starting Points with Plasmodium falciparum Transmission-Blocking Potential for Antimalarial Drug Discovery” (PLoS ONE, 2015).

Structures are written as SMILES. Among all 13,000 compounds or so, about 3,200 (25%) showed an effect of 50% or more. The list shows a part of the results.

The test has as its system P. falciparum stage V gametocytes. Also noted: BacTiter-Glo ATP luminescence viability of purified stage V gametocytes in 384-well plates, per cent inhibition versus DMSO. Particulars: 48 h, 5 µM; inhibitor.
Turning to `CC(C)c1sc(N2CCN(C)CC2)nc1C(=O)NCCc1cccc(Cl)c1` [TCMDC-134297], the % Inhibition (commonly the relative decrease from the control value, in per cent) is recorded as 6.593%.

As to `CCCCOc1ccc(N2C(N)=NC(N)=NC2(C)C)cc1` [TCMDC-124279], the “% Inhibition” value is -11.62%.

`Cc1cccc2nc(-c3ccc(-c4cccc(CNCCNC(=O)c5ccnn5C)c4)cc3)[nH]c12.O=C(O)C(F)(F)F` [TCMDC-133011]: the “% Inhibition” value turned out to be 85.89%.

In the case of `COc1ccc(NC(=O)/C=C/c2ccccc2Cl)cc1OCCN1CCC(NCc2ccccc2)CC1` [TCMDC-140746], the “% Inhibition” value is -31.11%.

Take `COc1ccc2c(c1)C(C)(CCCN(C)C)C(=O)N2C` (stereo not shown) [TCMDC-138945]: the “% Inhibition” value turned out to be 13.31%.

`CS(=O)(=O)c1ccc(CCNCc2ccc(-c3ccc(CN(C(=O)c4ccco4)C4CCN(Cc5ccccc5)CC4)cc3)nc2)cc1` [TCMDC-141510]: the “% Inhibition” value is listed as 87.45%.

Regarding `COc1cccc(NC(=O)NC2CCN(c3ccnc(Nc4ccc(F)cc4)n3)C2)c1` (stereo not shown) [TCMDC-133602], the “% Inhibition” value was -32.07%.

On to `O=C(c1cc(-c2cccs2)[nH]n1)N1CCN(S(=O)(=O)c2ccc(Br)cc2)CC1` [TCMDC-124703], for which the “% Inhibition” value worked out at 15.64%.

`Cc1ccc(C)c(Cn2ccc3nc(Cl)nc(Cl)c32)c1` [TCMDC-137818]: the “% Inhibition” value was 13.19%.

For the compound `Cc1nc2ccc3ccc(CN(C)c4ccc(C(=O)N[C@@H](CCC(=O)O)C(=O)O)cc4)cc3c2c(=O)[nH]1` [TCMDC-138089], the “% Inhibition” value is recorded as 24.11%.

Turning to `CN1CCCN(Cc2ccc(-c3cccc(NC(=O)c4ccc(C#N)cc4)c3)cc2)CC1` [TCMDC-132637], the “% Inhibition” value came to 9.146%.

As to `Cc1cc(N[C@@H](Cc2ccccc2)C(=O)Nc2ccccc2)nc(NCCc2cccnc2)n1` [TCMDC-134820], the “% Inhibition” value is on record as 59.14%.

In the case of `Cc1cc(Nc2cccc(C(F)(F)F)c2)nc(Nc2cccc(C(F)(F)F)c2)n1` [TCMDC-124213], the “% Inhibition” value is given as -15.06%.

For `Cl.c1ccc(CN2CCN(CCNc3c4ccccc4nc4ccccc34)CC2)cc1` [TCMDC-137571], the “% Inhibition” value is 58.89%.

For `O=S(=O)(NCCCN1CCOCC1)c1ccc2nccc(Nc3ccc(Oc4ccccc4)cc3)c2c1` [TCMDC-138692], the “% Inhibition” value came out at -57.28%.

Consider `O=C1NC(c2ccccc2)C2(CCN(CC(O)COc3cccc4ncccc34)CC2)O1` (stereo not shown) [TCMDC-136710], for which the “% Inhibition” value is reported as -26.23%.

Consider `Clc1ccc(-c2cc3c(NCc4ccncc4)nccc3s2)cc1` [TCMDC-135202], for which the “% Inhibition” value was 11.9%.

`COc1cc(Nc2ccnc3cc(-c4nccs4)ccc23)ccc1OCCCc1nc2ccccc2[nH]1` [TCMDC-138339]: the “% Inhibition” value is on record as -6.497%.

For `CN(C)CCOc1ccc(-c2cc(-c3ccnc(N)n3)c(-c3ccc(Cl)c(O)c3)o2)cc1` [TCMDC-141338], the “% Inhibition” value is on record as -4.532%.

Take `Cc1cccc2[nH]c(-c3cccc(-c4cccc(NC(=O)C5CC(=O)Nc6ccccc65)c4)c3)nc12` (stereo not shown) [TCMDC-137097]: the “% Inhibition” value is recorded as 79.84%.

`CCCC(=O)Nc1ccc(OCCCN(Cc2ccccc2C(F)(F)F)c2ccc(C#N)c(C(F)(F)F)c2)cc1` [TCMDC-135466]: the “% Inhibition” value was found to be 20.73%.

Take `O=C(/C=C/c1ccccc1)N1CCOC(CCN2CCC(c3ccccc3)CC2)(c2ccc(Cl)c(Cl)c2)C1` (stereo not drawn) [TCMDC-135350]: the “% Inhibition” value came to 15.63%.

Consider `Cc1[nH]c(C)c(-c2ccc(-c3ccc(Cl)cc3)nc2)c(=O)c1Cl` [TCMDC-136301], for which the “% Inhibition” value was found to be 72.82%.

For `CC(C)Sc1nc2c(c(=O)n1CCc1ccccc1)C1(CCCCC1)Cc1ccccc1-2` [TCMDC-123894], the “% Inhibition” value was -24.8%.

As for `CCCC(C)n1ccc2c3c(N)nc(N)nc3ccc21` (stereo not shown) [TCMDC-137964], the “% Inhibition” value was -7.389%.

Consider `COc1cc(Cc2cnc(NCCN3CCNCC3)nc2N)ccc1OCc1ccc(C(F)(F)F)cc1` [TCMDC-138704], for which the “% Inhibition” value stood at 48.16%.

As to `O=C(NC1CCN(Cc2ccccc2)CC1)c1cc(-c2ccncc2)c(-c2ccc(Cl)c(O)c2)o1` [TCMDC-135453], the “% Inhibition” value is on record as 2.681%.

As to `CC(C)CNCc1ccc(-c2cccc(CN(C(=O)NCCc3ccccc3)C3CCN(Cc4ccccc4)CC3)c2)cc1` [TCMDC-140615], the “% Inhibition” value is 77.17%.

Turning to `Cc1ccc(-n2cc(CNCCc3ncc(C)[nH]3)c(-c3ccc(F)cc3)n2)cc1` [TCMDC-124685], the “% Inhibition” value is 44.13%.

In the case of `COc1ccc(NC(=O)/C=C/c2ccccc2Cl)cc1OCCN1CCC(N2CCN(C)CC2)CC1` [TCMDC-140757], the “% Inhibition” value stood at 11.04%.

For `O=C(Nc1cccc(CN2CCCN(Cc3ccc(O)cc3)CC2)c1)c1ccc(Br)cc1` [TCMDC-141883], the “% Inhibition” value is on record as 15.8%.

As to `Oc1ccc(-c2ccccc2)cc1CN1CCCCCC1` [TCMDC-124203], the “% Inhibition” value amounted to 12.06%.

In the case of `CC(C)(C)CC(C)(C)c1ccc(O)c(CNC2CCCCC2)c1` [TCMDC-137604], the “% Inhibition” value amounted to 41.75%.

`O=C(NCc1ccc(Cl)c(Cl)c1)c1ccc(C2CCN(Cc3ccc4nc[nH]c4c3)CC2)cc1` [TCMDC-133069]: the “% Inhibition” value came to -61.63%.

With `CC(CN(C)C)C(=O)Nc1cccc(-c2ccc(-c3nc4cc(F)ccc4[nH]3)s2)c1` (stereo not shown) [TCMDC-137114], the “% Inhibition” value came out at -16.25%.

With `CCN(Cc1ccc(-c2ccc(C(F)(F)F)cc2)cc1)C(=O)Cn1c(SCc2cccc(F)c2F)cc(=O)c2cc(CN3CCCCC3)ccc21` [TCMDC-141592], the “% Inhibition” value amounted to 106.5%.

As for `CC[C@H]1CN2CC[C@H]1C[C@H]2[C@H](O)c1cc(-c2ccc(SC)cc2)nc2ccc(OC)cc12` [TCMDC-141196], the “% Inhibition” value worked out at 82.69%.

`Nc1c2ccccc2nc2cc([N+](=O)[O-])ccc12` [TCMDC-132031]: the “% Inhibition” value came to 75.87%.

For the compound `O=C(CSc1nc(-c2ccccc2Cl)ns1)Nc1ccc2c(c1)OCO2` [TCMDC-124546], the “% Inhibition” value is recorded as 53.36%.

Regarding `Fc1ccc2nc(-c3ccc(-c4cccc(CN5CCCCC5)c4)cc3)[nH]c2c1` [TCMDC-133896], the “% Inhibition” value stood at -18.48%.

On to `Cc1[nH]c2cc(Cl)ccc2c1C1=CCN(CCCCC2(C)C(=O)Nc3c(F)cccc32)CC1` (stereo not shown) [TCMDC-140946], for which the “% Inhibition” value is given as -93.15%.

With `CC(C)N1CCN(CCCCNc2c3ccccc3nc3ccccc23)CC1` [TCMDC-137573], the “% Inhibition” value amounted to 93.57%.

On to `N#CN1CC[C@@H](NS(=O)(=O)Cc2ccc(Cl)c(Cl)c2)C1` [TCMDC-133787], for which the “% Inhibition” value is reported as 27.55%.

For `Nc1ncc(-c2ccc3ncccc3c2)c(N)n1` [TCMDC-133421], the “% Inhibition” value was 0.5405%.

`COc1cc(/C=N/Nc2nc(Nc3ccccc3)nc(Nc3ccccc3)n2)ccc1OCc1ccccc1[N+](=O)[O-]` [TCMDC-125793]: the “% Inhibition” value stood at 59.87%.

Take `COc1ccc(-c2cccc(NC(=O)c3ccc(C#N)cc3)c2)cc1CN(C)CCN(C)C` [TCMDC-133341]: the “% Inhibition” value is given as 14.59%.

Turning to `O=C1CSc2ccc(CNC3CCN(CCc4c(F)cnc5ccc(F)cc45)CC3)nc2N1` [TCMDC-135095], the “% Inhibition” value was -0.4072%.

Take `O=C(/C=C/c1ccc(Cl)c(Cl)c1)N1CCC2CC(N3CCC(c4c[nH]c5ccccc45)CC3)CCC2C1` (stereo not shown) [TCMDC-139677]: the “% Inhibition” value is reported as -29.29%.

Consider `Cc1cc(NC(=O)c2cc(S(=O)(=O)N3CCCCC3)ccc2C)no1` [TCMDC-124530], for which the “% Inhibition” value stood at 23.56%.
